Measured values: the supplement of paper PMC12282887
± gives the standard deviation of the averaged measurements.

Assays:
Test in all cases: promoter activity interaction Z-score (Lux/OD deviation from empty-vector control); higher = stronger promoter induction by the compound
[1] = system: E. coli BW25113 micFp lux reporter
Procedure, shortened: (§1)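 At 37°C, E. coli BW25113 reporter cultures in 40 µl LB Lennox in 384-well plates were read for OD600 and luminescence every 30 min for 12 h. Windows were 0–8 h for wild type and 1–9 h for deletion strains, and wells under 10% of the median growth value were removed. The score is the Z-transformed residual of growth-normalised luminescence against a control fit.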

[2] = system: E. coli BW25113 ompFp lux reporter
Procedure, shortened: as §1

[3] = system: E. coli BW25113 robp lux reporter
Procedure, shortened: as §1

[4] = system: E. coli BW25113 soxSp lux reporter
Procedure, shortened: as §1

[5] = system: E. coli BW25113 tolCp lux reporter
Procedure, shortened: as §1

[6] = system: E. coli BW25113 acrABp lux reporter
Procedure, shortened: as §1

[7] = 157.2 µg/ml, genetic background: Δrob
[8] = 157.2 µg/ml, genetic background: ΔsoxS
[9] = 19.7 µg/ml, genetic background: wild type
[10] = 19.7 µg/ml, genetic background: ΔmarA
[11] = 19.7 µg/ml, genetic background: Δrob
[12] = 19.7 µg/ml, genetic background: ΔsoxS
[13] = 39.3 µg/ml, genetic background: wild type
[14] = 39.3 µg/ml, genetic background: ΔmarA
[15] = 39.3 µg/ml, genetic background: Δrob
[16] = 39.3 µg/ml, genetic background: ΔsoxS
[17] = 78.6 µg/ml, genetic background: wild type
[18] = 78.6 µg/ml, genetic background: ΔmarA
[19] = 78.6 µg/ml, genetic background: Δrob
[20] = 78.6 µg/ml, genetic background: ΔsoxS
[21] = 157.2 µg/ml, genetic background: wild type
[22] = 157.2 µg/ml, genetic background: ΔmarA
[23] = 18.1 µg/ml, genetic background: wild type
[24] = 18.1 µg/ml, genetic background: ΔmarA
[25] = 18.1 µg/ml, genetic background: Δrob
[26] = 18.1 µg/ml, genetic background: ΔsoxS
[27] = 36.3 µg/ml, genetic background: wild type
[28] = 36.3 µg/ml, genetic background: ΔmarA
[29] = 36.3 µg/ml, genetic background: Δrob
[30] = 36.3 µg/ml, genetic background: ΔsoxS
[31] = 72.6 µg/ml, genetic background: wild type
[32] = 72.6 µg/ml, genetic background: ΔmarA
[33] = 72.6 µg/ml, genetic background: Δrob
[34] = 72.6 µg/ml, genetic background: ΔsoxS
[35] = 145.1 µg/ml, genetic background: wild type
[36] = 145.1 µg/ml, genetic background: ΔmarA
[37] = 145.1 µg/ml, genetic background: Δrob
[38] = 145.1 µg/ml, genetic background: ΔsoxS

CC(=O)[C@H]1CC[C@H]2[C@@H]3CCC4=CC(=O)CC[C@]4(C)[C@H]3CC[C@]12C [Progesterone]
promoter activity interaction Z-score [1, 7]: -0.0152 ± 0.04
promoter activity interaction Z-score [1, 8]: 0.0431 ± 0.32
promoter activity interaction Z-score [2, 9]: -0.534 ± 0.033
promoter activity interaction Z-score [2, 10]: -0.169 ± 0.36
promoter activity interaction Z-score [2, 11]: -0.0375 ± 0.16
promoter activity interaction Z-score [2, 12]: -0.19 ± 0.42
promoter activity interaction Z-score [2, 13]: -0.381 ± 0.1
promoter activity interaction Z-score [2, 14]: -0.611 ± 0.036
promoter activity interaction Z-score [2, 15]: 0.0341 ± 0.39
promoter activity interaction Z-score [2, 16]: -0.905 ± 0.22
promoter activity interaction Z-score [2, 17]: -0.604 ± 0.2
promoter activity interaction Z-score [2, 18]: -0.705 ± 0.19
promoter activity interaction Z-score [2, 19]: -0.397 ± 0.063
promoter activity interaction Z-score [2, 20]: -0.681 ± 0.46
promoter activity interaction Z-score [2, 21]: -0.672 ± 0.32
promoter activity interaction Z-score [2, 22]: -0.651 ± 0.19
promoter activity interaction Z-score [2, 7]: -1.43 ± 0.17
promoter activity interaction Z-score [2, 8]: -1.51 ± 0.4
promoter activity interaction Z-score [3, 9]: 0.215 ± 0.46
promoter activity interaction Z-score [3, 10]: -0.134 ± 0.11
promoter activity interaction Z-score [3, 11]: 0.137 ± 0.78
promoter activity interaction Z-score [3, 12]: 0.0784 ± 0.35
promoter activity interaction Z-score [3, 13]: -0.384 ± 0.091
promoter activity interaction Z-score [3, 14]: -0.498 ± 0.18
promoter activity interaction Z-score [3, 15]: -0.00268 ± 0.38
promoter activity interaction Z-score [3, 16]: -0.408 ± 1.2
promoter activity interaction Z-score [3, 17]: 0.0849 ± 0.14
promoter activity interaction Z-score [3, 18]: -0.366 ± 0.29
promoter activity interaction Z-score [3, 19]: -0.234 ± 0.65
promoter activity interaction Z-score [3, 20]: -0.171 ± 0.34
promoter activity interaction Z-score [3, 21]: -0.26 ± 0.16
promoter activity interaction Z-score [3, 22]: -0.185 ± 0.13
promoter activity interaction Z-score [3, 7]: -0.798 ± 0.68
promoter activity interaction Z-score [3, 8]: -1.05 ± 0.11
promoter activity interaction Z-score [4, 9]: -0.199 ± 0.29
promoter activity interaction Z-score [4, 10]: -0.22 ± 0.01
promoter activity interaction Z-score [4, 11]: 0.0249 ± 0.041
promoter activity interaction Z-score [4, 12]: -0.00845 ± 0.063
promoter activity interaction Z-score [4, 13]: -0.25 ± 0.099
promoter activity interaction Z-score [4, 14]: -0.192 ± 0.018
promoter activity interaction Z-score [4, 15]: -0.155 ± 0.04
promoter activity interaction Z-score [4, 16]: -0.315 ± 0.23
promoter activity interaction Z-score [4, 17]: -0.226 ± 0.1
promoter activity interaction Z-score [4, 18]: -0.147 ± 0.072
promoter activity interaction Z-score [4, 19]: -0.0586 ± 0.098
promoter activity interaction Z-score [4, 20]: -0.236 ± 0.25
promoter activity interaction Z-score [4, 21]: -0.226 ± 0.079
promoter activity interaction Z-score [4, 22]: -0.186 ± 0.028
promoter activity interaction Z-score [4, 7]: -0.48 ± 0.037
promoter activity interaction Z-score [4, 8]: -0.776 ± 0.47
promoter activity interaction Z-score [5, 9]: -0.462 ± 1.4
promoter activity interaction Z-score [5, 10]: 0.741 ± 0.62
promoter activity interaction Z-score [5, 11]: -0.127 ± 0.85
promoter activity interaction Z-score [5, 12]: -0.377 ± 0.42
promoter activity interaction Z-score [5, 13]: 0.606 ± 1
promoter activity interaction Z-score [5, 14]: 0.0914 ± 0.43
promoter activity interaction Z-score [5, 15]: 0.494 ± 1
promoter activity interaction Z-score [5, 16]: -1.65 ± 1.1
promoter activity interaction Z-score [5, 17]: -0.308 ± 0.37
promoter activity interaction Z-score [5, 18]: 0.451 ± 1.3
promoter activity interaction Z-score [5, 19]: 0.161 ± 0.71
promoter activity interaction Z-score [5, 20]: 0.0688 ± 1.3
promoter activity interaction Z-score [5, 21]: -0.227 ± 0.23
promoter activity interaction Z-score [5, 22]: 0.167 ± 0.12
promoter activity interaction Z-score [5, 7]: -0.116 ± 0.74
promoter activity interaction Z-score [5, 8]: 0.764 ± 1

Oc1cc(O)c2c(c1)O[C@@H](c1ccc(O)c(O)c1)[C@H](O)C2 [Catechin]
promoter activity interaction Z-score [6, 23]: 0.118 ± 0.17
promoter activity interaction Z-score [6, 24]: -0.352 ± 0.15
promoter activity interaction Z-score [6, 25]: 0.3299 ± 0.003
promoter activity interaction Z-score [6, 26]: -0.306 ± 0.42
promoter activity interaction Z-score [6, 27]: 0.149 ± 0.084
promoter activity interaction Z-score [6, 28]: -1.14 ± 0.28
promoter activity interaction Z-score [6, 29]: 0.394 ± 0.14
promoter activity interaction Z-score [6, 30]: -0.191 ± 0.27
promoter activity interaction Z-score [6, 31]: -0.243 ± 0.23
promoter activity interaction Z-score [6, 32]: -0.35 ± 0.0073
promoter activity interaction Z-score [6, 33]: 0.0378 ± 0.18
promoter activity interaction Z-score [6, 34]: -0.0752 ± 0.23
promoter activity interaction Z-score [6, 35]: -0.205 ± 0.27
promoter activity interaction Z-score [6, 36]: -0.135 ± 0.26
promoter activity interaction Z-score [6, 37]: 0.0277 ± 0.083
promoter activity interaction Z-score [6, 38]: -0.364 ± 0.16
promoter activity interaction Z-score [1, 23]: -0.45 ± 0.11
promoter activity interaction Z-score [1, 24]: -0.0948 ± 0.022
promoter activity interaction Z-score [1, 25]: -0.0243 ± 0.03
promoter activity interaction Z-score [1, 26]: -0.43 ± 0.036
promoter activity interaction Z-score [1, 27]: -0.372 ± 0.21
promoter activity interaction Z-score [1, 28]: -0.115 ± 0.1
promoter activity interaction Z-score [1, 29]: -0.0591 ± 0.057
promoter activity interaction Z-score [1, 30]: -0.4729 ± 0.00069
promoter activity interaction Z-score [1, 31]: -0.209 ± 0.095
promoter activity interaction Z-score [1, 32]: -0.0545 ± 0.022
promoter activity interaction Z-score [1, 33]: -0.0723 ± 0.19
promoter activity interaction Z-score [1, 34]: -0.295 ± 0.12
promoter activity interaction Z-score [1, 35]: -0.569 ± 0.15
promoter activity interaction Z-score [1, 36]: -0.0791 ± 0.1
promoter activity interaction Z-score [1, 37]: -0.0881 ± 0.0077
promoter activity interaction Z-score [1, 38]: -0.263 ± 0.028
promoter activity interaction Z-score [2, 23]: 0.365 ± 0.41
promoter activity interaction Z-score [2, 24]: -0.591 ± 0.23
promoter activity interaction Z-score [2, 25]: -0.0407 ± 0.17
promoter activity interaction Z-score [2, 26]: -0.757 ± 0.35
promoter activity interaction Z-score [2, 27]: 0.374 ± 0.65
promoter activity interaction Z-score [2, 28]: -0.588 ± 0.15
promoter activity interaction Z-score [2, 29]: 0.0282 ± 0.096
promoter activity interaction Z-score [2, 30]: -0.571 ± 0.38
promoter activity interaction Z-score [2, 31]: 0.326 ± 0.55
promoter activity interaction Z-score [2, 32]: -0.202 ± 0.48
promoter activity interaction Z-score [2, 33]: -0.391 ± 0.39
promoter activity interaction Z-score [2, 34]: -0.391 ± 0.094
promoter activity interaction Z-score [2, 35]: -0.0294 ± 0.93
promoter activity interaction Z-score [2, 36]: -0.395 ± 0.18
promoter activity interaction Z-score [2, 37]: 0.079 ± 0.47
promoter activity interaction Z-score [2, 38]: -0.14 ± 0.27
promoter activity interaction Z-score [3, 23]: 1.06 ± 0.79
promoter activity interaction Z-score [3, 24]: -0.456 ± 0.041
promoter activity interaction Z-score [3, 25]: 0.533 ± 0.081
promoter activity interaction Z-score [3, 26]: 0.443 ± 0.12
promoter activity interaction Z-score [3, 27]: 0.0214 ± 0.94
promoter activity interaction Z-score [3, 28]: -0.758 ± 0.23
promoter activity interaction Z-score [3, 29]: 0.0934 ± 0.32
promoter activity interaction Z-score [3, 30]: 0.783 ± 1.1
promoter activity interaction Z-score [3, 31]: 0.124 ± 0.48
promoter activity interaction Z-score [3, 32]: -0.279 ± 0.31
promoter activity interaction Z-score [3, 33]: -0.125 ± 0.14
promoter activity interaction Z-score [3, 34]: -0.0104 ± 0.026
promoter activity interaction Z-score [3, 35]: 0.00344 ± 0.46
promoter activity interaction Z-score [3, 36]: 0.234 ± 0.22
promoter activity interaction Z-score [3, 37]: -0.253 ± 0.025
promoter activity interaction Z-score [3, 38]: 0.154 ± 0.41
promoter activity interaction Z-score [4, 23]: -0.0785 ± 0.09
promoter activity interaction Z-score [4, 24]: 0.187 ± 0.029
promoter activity interaction Z-score [4, 25]: 0.051 ± 0.17
promoter activity interaction Z-score [4, 26]: -0.175 ± 0.061
promoter activity interaction Z-score [4, 27]: -0.0143 ± 0.021
promoter activity interaction Z-score [4, 28]: 0.127 ± 0.097
promoter activity interaction Z-score [4, 29]: 0.055 ± 0.095
promoter activity interaction Z-score [4, 30]: -0.0693 ± 0.098
promoter activity interaction Z-score [4, 31]: -0.0515 ± 0.13
promoter activity interaction Z-score [4, 32]: 0.0702 ± 0.24
promoter activity interaction Z-score [4, 33]: 0.012 ± 0.11
promoter activity interaction Z-score [4, 34]: -0.155 ± 0.42
promoter activity interaction Z-score [4, 35]: -0.342 ± 0.028
promoter activity interaction Z-score [4, 36]: -0.0381 ± 0.14
promoter activity interaction Z-score [4, 37]: -0.122 ± 0.12
promoter activity interaction Z-score [4, 38]: -0.346 ± 0.37
promoter activity interaction Z-score [5, 23]: 0.35 ± 1.1
promoter activity interaction Z-score [5, 24]: 0.209 ± 0.5
promoter activity interaction Z-score [5, 25]: 0.0748 ± 1.2
promoter activity interaction Z-score [5, 26]: -0.253 ± 0.35
promoter activity interaction Z-score [5, 27]: -0.149 ± 0.74
promoter activity interaction Z-score [5, 28]: -0.0811 ± 0.12
promoter activity interaction Z-score [5, 29]: 0.0597 ± 0.79
promoter activity interaction Z-score [5, 30]: -0.531 ± 0.23
promoter activity interaction Z-score [5, 31]: -0.323 ± 0.58
promoter activity interaction Z-score [5, 32]: 0.371 ± 0.19
promoter activity interaction Z-score [5, 33]: -0.107 ± 0.25
promoter activity interaction Z-score [5, 34]: -0.249 ± 0.24
promoter activity interaction Z-score [5, 35]: -0.897 ± 0.36
promoter activity interaction Z-score [5, 36]: 0.397 ± 0.58
promoter activity interaction Z-score [5, 37]: 0.104 ± 0.68
promoter activity interaction Z-score [5, 38]: 0.637 ± 0.9
